# Source: PubChem (National Center for Advancing Translational Sciences (NCATS))
# HT1080 IDH1KD tx: toxicity to HT-1080 IDH1 knockdown cells (counter line) | HT-1080 IDH1 knockdown viability, ATP luminescence, 48 h | Potency, µM (series often up to 46.1 µM), most hits filed as cytotoxic | 2% of 360,000 active
#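 HT-1080-IDH1KD cells (IDH1 knocked down), 750/well in RPMI with 5% FBS, treated with compound 48 h at 37 degrees C. Viability by CellTiter-Glo luminescence, normalised to DMSO and no-cell wells; concentration-response curves classed.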
# IL1B secr inh: inflammasome signaling inhibition, IL-1 beta readout; THP-1 LPS/ATP IL-1B secretion, AlphaLISA, 16 h; stronger effect = lower value; activity change, % at 57.5 µM; 4.7% of 360,000 active; AID 743279; in the data active = activity change below about -50%; inconclusive = mostly about -30% to -49%
#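 Secreted IL-1B measured by AlphaLISA bead assay after 16 h compound exposure of THP-1 cells; compounds (final up to 57.5 uM) added 1 h before LPS (250 ng/mL) and ATP (1.25 mM) stimulation; lower signal means less secretion.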
# TDP1 cell CPT: DT40-hTDP1 cell growth loss with CPT; chicken DT40 Tdp1-/-;hTDP1 cells + 20 nM CPT, ATP luminescence, 48 h; 12% of 420,000 active; AID 686979; Potency, µM (highest dose often 46.2 µM), most hits filed as inhibitors; also: nearly all actives have a fitted effect of over 55% in size
#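 Chicken DT40 Tdp1-/- cells complemented with human TDP1, 400 cells/well, exposed to compounds plus 20 nM camptothecin for at least 48 h at 37 C; viability read as ATP content by CellTiter-Glo luminescence.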
# HT1080-NT tox: kills 2HG-producing HT-1080-NT fibrosarcoma cells. 1.6% of 360,000 active. Potency, µM (top dose mostly 46.1 µM), actives largely listed as cytotoxic. HT-1080-NT fibrosarcoma viability, CellTiter-Glo ATP luminescence, 48 h. AID 686970;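 also: NT is the 2HG producing partner of a matched IDH1 knockdown line; nearly all actives have a fitted effect of over 55% in size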
#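 Compounds were tested in concentration-response format on HT-1080-NT cells for 48 hours at 37 degrees C. Cell viability came from CellTiter-Glo luminescence; curves were classified by r2, response magnitude and activity.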
# TDP1 cell noCPT: qHTS for Inhibitors of human tyrosyl-DNA phosphodiesterase 1 (TDP1): qHTS in cells in absence of CPT | DT40 Tdp1-/- hTDP1 cells, no CPT, ATP luminescence, 48 h | Potency, µM (doses to about 46.2 µM), usual class: inhibitors | 15% of 420,000 active | AID 686978, 2013; also: nearly all actives have a fitted effect of over 55% in size
#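 A cellular qHTS used chicken DT40 cells lacking endogenous Tdp1 but carrying stably transfected human TDP1. Compounds were applied without camptothecin, and cell growth kinetics were judged by ATP-dependent luminescence after ≥48 hr.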
# ELG1 DNA repair: inhibitors of ELG1-dependent DNA repair in HEK293T cells; HEK293T ELG1-luciferase reporter, luminescence, 16 h; DNA damage induced by 5-fluorouridine; Potency, µM (series often up to 46.1 µM), usual class: inhibitors; 2.3% of 330,000 active; also: nearly all actives have a fitted effect of over 55% in size
#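 HEK293T cells expressing luciferase-tagged ELG1 (2,000/well) received 5-Fluorouridine plus compound or DMSO for 16 hr at 37 °C. Luciferase was read by ONE-Glo luminescence after 30 min at room temperature.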
# A number is an active result; – = inactive; ? = inconclusive; · = no result shown; [ ] = dose if it differs, or a comment. Most compounds without a hit are left out; they make up all but 19% or so of the library. Unless noted, calls follow the shape of the dose curve; as a rule, active = well fitted curve in the direction sought with a large enough effect; inconclusive = small, poorly fitted or top-dose-only effect, or another doubt; inactive = no such curve, though single readings can be large; an effect the other way counts as inactive or inconclusive.
SMILES,HT1080 IDH1KD tx,IL1B secr inh,TDP1 cell CPT,HT1080-NT tox,TDP1 cell noCPT,ELG1 DNA repair
CC1(C)S[C@@H]2[C@H](NC(=O)[C@H](NC(=O)N3CCN(S(C)(=O)=O)C3=O)c3ccccc3)C(=O)N2[C@H]1C(=O)O,·,·,–,·,–,·
O=C(CCc1ccccc1)Nc1cc(C(F)(F)F)ccc1Cl,–,–,–,–,–,–
COc1cccc(N2CCN(C(=O)c3cc(-c4ccccc4)nc4c3cnn4C(C)C)CC2)c1,–,?,?,–,?,12µM
COc1cc(OC)c2c(C)cc(=O)oc2c1C(CCN1CCOCC1)c1ccc(N(C)C)cc1 (stereo not given),–,–,5.2µM,–,16µM,–
CCN(CC)S(=O)(=O)c1cccc(C(=O)NNC(=O)c2ccc3[nH]c(=O)c(=O)[nH]c3c2)c1,–,–,–,–,–,–
Cc1nc2ccccc2n1/N=C/c1ccc([N+](=O)[O-])o1,10µM,-97,1.8µM,13µM,2.9µM,·
CCOC(=O)c1sc(NC(=O)c2c(CC)noc2C)nc1C,–,–,–,–,–,–
COc1cc(C(=O)NCC(=O)N/N=C(\C)Cc2ccccc2)cc(OC)c1OC,–,–,–,–,–,?
Cc1cc(NC(=O)COC(=O)C2CSC3(C)CCC(=O)N23)ccc1Br (stereo not given),–,–,?,–,–,–
OCCNCc1cccc(OCc2ccc(Cl)cc2)c1,?,-56,?,?,?,–
CC1CN(c2nc3ccccc3nc2SCC(=O)Nc2ccc(F)cc2)CC(C)O1 (stereo not given),–,–,15µM,–,?,16µM
Cc1cnc(C(=O)OCc2ccc(C#N)cc2)cn1,–,–,–,–,–,–
COC(=O)c1c(OCc2ccccn2)cc(=O)n2c1CCN(C(=O)c1cc(C(C)C)nn1C)CC2,·,·,–,·,–,·
Cc1cccc(NC(=O)CSc2nsc(SCC(=O)Nc3cccc(C)c3)c2C#N)c1,–,–,?,–,?,8.2µM
c1ccc(CCn2c(SCc3ccccc3)nnc2-c2ccncc2)cc1,–,–,–,–,–,?
CCOc1ccc(CCNC(=O)c2ccc3nc(N4CCC(C)CC4)sc3c2)cc1OCC,·,·,6.5µM,·,5.2µM,·
COC(=O)[C@]1(Cc2ccccc2)N[C@H](CN(C)C(=O)Nc2ccc(Cl)cc2)[C@@H]2C(=O)N(C)C(=O)[C@@H]21,–,–,?,–,–,–
CSCCC(NC(=O)COc1ccccc1)C(=O)N(C)CC(=O)Nc1ccc(Cl)cc1 (stereo not given),–,–,?,–,?,?
O=C(Cn1c(S(=O)(=O)Cc2ccccc2)nc2ccccc21)N1CCCCC1,–,?,?,–,–,–
OC[C@@H]1CN(Cc2ccc(F)cc2)C[C@H](n2cnc3c(NC4CC4)ncnc32)O1,–,–,?,–,–,·
COc1ccc(Br)cc1CNC(=O)C1COc2ccccc2C1 (stereo not given),·,·,–,·,–,·
COc1ccc(S(=O)(=O)N2CCN(C(=O)NCc3ccc(OC)c(OC)c3)CC2)cc1,–,–,–,–,–,–
FC(F)(F)c1cccc(NC(=S)NCc2ccccc2)c1,?,–,21µM,?,23µM,–
CCOC(=O)CNC(=O)N(C)[C@H]1C[C@H]2c3[nH]c4ccccc4c3CCN2C[C@H]1[C@H](C)O,–,–,–,–,–,·
Cc1cc(NC(=O)COC(=O)C(C)Oc2ccc(Cl)cc2Cl)no1 (stereo not given),–,–,–,–,–,–
CCCNC(=O)C1(C)CCCN(C(=O)COc2ccc(C(C)(C)C)cc2)C1 (stereo not given),?,–,29µM,–,16µM,·
CCC(=O)N1CCc2cc(S(=O)(=O)NCCC(=O)NC(C)c3ccccc3)ccc21 (stereo not given),·,·,?,·,–,·
COc1cc(OC)c2ccc(=O)oc2c1C(CCN1CCN(c2ccccc2)CC1)c1ccc(N(C)C)cc1 (stereo not given),–,–,15µM,–,?,–
CCOC(=O)C1(C)CCN1C(=O)c1ccccc1 (stereo not given),–,–,–,–,–,·
